Among all 39,000 compounds or so, about 3,300 (8.5%) were called active. This is one part of a sample in which actives are shown more often than they occur.
These compounds were tested on HepG2 (assay: cytotoxicity call (relative viability < 0.9)). Settings: 10 µM.

| Structure (SMILES) | cytotoxicity call |
| --- | --- |
| C[C@H](CO)N1C[C@H](C)[C@H](CN(C)S(=O)(=O)c2ccc(Cl)cc2)OCCCC[C@H](C)Oc2ccc(NS(=O)(=O)c3ccc(F)cc3)cc2C1=O | active |
| C[C@H]1CN([C@@H](C)CO)S(=O)(=O)c2ccc(C#CC3(O)CCCC3)cc2O[C@H]1CN(C)C(=O)c1ccncc1 | inactive |
| C[C@H]1CN([C@@H](C)CO)C(=O)Cc2cc(NC(=O)Nc3ccc(Cl)c(Cl)c3)ccc2O[C@H]1CN(C)S(=O)(=O)c1ccc(Cl)cc1 | active |
| C[C@H]1CCCCO[C@H](CN(C)Cc2ccc3c(c2)OCO3)[C@@H](C)CN([C@@H](C)CO)C(=O)c2cc(NC(=O)Nc3ccccc3)ccc2O1 | inactive |
| Cc1ccc(C(=O)C(C)CN2CCCCC2)cc1.Cl (centres undefined) | inactive |
| COc1ccc(NC(=O)Nc2ccc3c(c2)C(=O)N([C@@H](C)CO)C[C@@H](C)[C@@H](CN(C)S(=O)(=O)c2ccc(F)cc2)OCCCC[C@H](C)O3)cc1 | inactive |
| C[C@@H]1CN([C@H](C)CO)C(=O)c2cc(NC(=O)Nc3ccc(F)cc3)ccc2O[C@@H](C)CCCCO[C@@H]1CN(C)Cc1ccc2c(c1)OCO2 | inactive |
| C[C@@H]1CN([C@@H](C)CO)C(=O)c2cc(NC(=O)Nc3cccc4ccccc34)ccc2O[C@H]1CN(C)Cc1ccc(-c2ccccc2)cc1 | inactive |
| C[C@@H]1CN([C@H](C)CO)C(=O)c2cc(NC(=O)Nc3cccc4ccccc34)ccc2O[C@@H]1CN(C)Cc1ccccc1 | active |
| C[C@@H]1CN([C@H](C)CO)C(=O)Cc2cc(NC(=O)Nc3ccc4c(c3)OCO4)ccc2O[C@@H]1CN(C)Cc1ccc(Cl)c(Cl)c1 | inactive |
| O=C(Nc1nccs1)[C@H]1[C@H](CO)[C@H]2Cn3c(cccc3=O)[C@@H]1N2C(=O)C1CC1 | inactive |
| C[C@H]1CCCCO[C@H](CN(C)CC2CCCCC2)[C@@H](C)CN([C@@H](C)CO)C(=O)c2cc(NS(=O)(=O)c3ccc(F)cc3)ccc2O1 | active |
| C[C@@H]1CCCCO[C@@H](CN(C)Cc2ccncc2)[C@@H](C)CN([C@H](C)CO)C(=O)c2cc(NS(C)(=O)=O)ccc2O1 | inactive |
| O=C(CCCCCC(=O)Nc1ccccc1O)N/N=C/C[P+](c1ccccc1)(c1ccccc1)c1ccccc1 | inactive |
| COc1ccc(CN(C)C[C@@H]2OCCCC[C@H](C)Oc3ccc(NC(=O)Nc4ccc(F)cc4)cc3C(=O)N([C@H](C)CO)C[C@@H]2C)cc1 | active |
| C[C@@H]1CCCCO[C@@H](CN(C)S(C)(=O)=O)[C@@H](C)CN([C@H](C)CO)C(=O)c2cc(NS(C)(=O)=O)ccc2O1 | inactive |
| Cc1ccc(Nc2ncc3c(n2)N(C)C(=O)N(c2cc(NC(=O)c4cccc(C(F)(F)F)c4)ccc2C)C3)cn1 | active |
| CC(C)c1c(C(=O)Nc2ccccc2)c(-c2ccccc2)c(-c2ccc(F)cc2)n1CC[C@@H](O)C[C@@H](O)CC(=O)O | inactive |
| CC(C)(C)NCC(O)COc1cccc2c1CC(O)C(O)C2 (centres undefined) | inactive |
| C[C@@H]1CN([C@@H](C)CO)C(=O)c2cc(NC(=O)CCCN(C)C)ccc2O[C@@H](C)CCCCO[C@@H]1CN(C)C | inactive |
| C[C@@H]1CN([C@H](C)CO)C(=O)c2cc(NC(=O)Nc3cccc4ccccc34)ccc2O[C@@H](C)CCCCO[C@@H]1CN(C)S(=O)(=O)c1cn(C)cn1 | inactive |
| CCCn1c(=O)[nH]c2nc(-c3ccc(S(=O)(=O)N4CCN(c5ccc(Cl)cc5)CC4)cc3)[nH]c2c1=O | inactive |
| N#CCCn1nc2c(c1N)CCC2 | inactive |
